Source: PubChem (The Scripps Research Institute Molecular Screening Center)
Compounds with a hit are over-represented: about 2.4% of the library has one in this group of screens.
CHRM1 PAM – human M1 muscarinic receptor positive allosteric modulators, primary screen, CHO-K1 cells, Fluo-8 calcium fluorescence, 1536-well | AID 588819, 2011 | activation, % at 3 µM | CHO-K1 hM1, ACh EC20; 0% = ACh EC20, 100% = maximal ACh | 360,000 compounds, 0.088% hits; in the data active = activation above about 19%, passing the limit was not always enough
Target sequence (P11229 whole entry, looked up): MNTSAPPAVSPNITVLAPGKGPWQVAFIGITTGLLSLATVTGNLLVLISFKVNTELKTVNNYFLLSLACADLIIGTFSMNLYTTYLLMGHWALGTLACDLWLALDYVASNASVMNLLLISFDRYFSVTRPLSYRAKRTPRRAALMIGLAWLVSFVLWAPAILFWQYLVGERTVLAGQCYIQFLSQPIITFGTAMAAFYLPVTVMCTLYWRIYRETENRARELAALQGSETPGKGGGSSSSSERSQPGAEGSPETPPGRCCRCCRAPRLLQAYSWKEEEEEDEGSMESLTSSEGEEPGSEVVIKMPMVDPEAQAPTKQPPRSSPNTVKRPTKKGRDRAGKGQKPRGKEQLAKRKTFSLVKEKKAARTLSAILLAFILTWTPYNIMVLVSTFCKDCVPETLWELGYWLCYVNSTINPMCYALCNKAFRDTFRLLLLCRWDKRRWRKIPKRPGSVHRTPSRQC
M1 PAM parental – nonselective calcium activators in parental CHO-K1 cells, primary screen, counter-screen for M1 PAM project, cell-based, Fluo-8 calcium fluorescence, full deck, 1536-well. 360,000 compounds, 0.02% hits. activation, % at 3 µM. ATP EC20; 0% at ATP EC20, 100% at ATP max. AID 602247, 2012;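 active = activation above the run cutoff, the mean activation of all test compounds plus 3 SD, cut at about 40% in these data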;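 note: peak over basal fluorescence ratio in a 140 s read after ATP addition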
CHO-K1 Ca antag – M1 antagonist counterscreen hit in parental CHO-K1 cells; ATP-induced calcium, Fluo-8 fluorescence; inhibition, % at 3 µM; 360,000 compounds, 0.6% hits;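 active = inhibition above a per-plate cutoff, the plate's mean sample inhibition plus 3 SD, cut at about 24% in these data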;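 note: 0% = DMSO plus EC80 ATP and 100% = DMSO alone without ATP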
CHO-K1 Ca ag – counter-screen for M1 agonists: effect in parental CHO-K1 cells | 360,000 compounds, 0.48% hits | Fluo-8 calcium fluorescence; scaled to maximal ATP response, vehicle zero | AID 602248, 2012 | activation, % at 3 µM; in the data active = activation above about 15%;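 note: untransfected CHO-K1 host cells lacking M1 receptor as counterscreen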
M1 antag – human M1 muscarinic receptor antagonists, primary screen, CHO-K1 cells, Fluo-8 calcium fluorescence, 1536-well; Muscarinic acetylcholine receptor M1 (Homo sapiens), P11229; CHO-K1 hM1, ACh EC80 antagonist; inhibition, % at 3 µM; 360,000 compounds, 1.3% hits; AID 588852, 2011;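 active = percent inhibition above its own plate's cutoff, namely the mean of that plate's compound wells plus 3 SD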;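 note: peak over basal fluorescence ratio during 140 s after agonist addition; 0% = ACh EC80 plus DMSO and 100% = DMSO alone without agonist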
M1 ag – human M1 muscarinic receptor agonists, primary screen, Fluo-8 calcium fluorescence, CHO-K1 cells, HTS. Muscarinic acetylcholine receptor M1 (Homo sapiens), P11229. CHO-K1 hM1, agonist mode; 0% DMSO, 100% acetylcholine EC100. activation, % at 3 µM. 360,000 compounds, 0.33% hits. AID 588814, 2011;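 active = activation above the run's mean compound activation plus 3 SD, cut at about 16% in these data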;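 note: peak over basal fluorescence ratio within a 140 s kinetic read after compound addition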
The depositor's hits bear a star; nt = not tested or not shown.

SMILES	CHRM1 PAM	M1 PAM parental	CHO-K1 Ca antag	CHO-K1 Ca ag	M1 antag	M1 ag
O=c1[nH]c(=S)[nH]c2c1[C@H](CCc1cccc(Cl)c1)O[C@H](C1CCCC1)C2	nt	40.6*	-31.5	1.9	nt	nt
CCCc1cc(=O)[nH]c2nnc(SCC(=O)NC3CCCCC3)n12	16.9	-2.6	10.2	-0.1	-11.2	2.3
CCCCOc1ccc(/C=N/NC(=S)Nc2cc(C)ccc2C)cc1	7.9	-5.4	28.0*	1.7	2.0	0.2
O=c1c2cn(Cc3ccc(F)cc3)c3ccccc3c-2nn1Cc1ccc(F)cc1	4.6	-6.0	-8.4	0.5	-6.9	-0.7
O=C(NCCN1CCOCC1)c1ccc2c(c1)N(Cc1ccccc1)C(=O)CS2	-20.7	5.9	-10.3	0.1	30.4*	-7.7
C(C#CCCCCCCCCC[n+]1ccccc1)#CCCCCCCCCC[n+]1ccccc1	-27.0	14.8	-6.1	0.7	98.4*	-4.7
CCN1CCCC1CNC(=O)c1ccc(Sc2ccccc2Cl)c([N+](=O)[O-])c1 (stereo not drawn)	-26.0	-10.4	-0.1	0.9	99.0*	-8.2
CCN(CC(=O)Nc1ccc2c(c1)OCCO2)C(=O)/C=C/c1cccc(OC)c1OC	26.6*	20.1	-11.5	5.8	-20.2	17.3*
COc1ccc(N2CC(O)(c3ccc(F)cc3)[N+]3=C2CCCC3)cc1 (stereo not drawn)	-23.3	-11.1	2.0	-0.1	47.3*	-9.2
Cc1ccc(CNC(=O)COc2cccc3c2OC(C)(C)C3)cc1	-2.8	-9.8	5.6	-1.2	2.7	-3.3
CCOC(=O)C1CCCN(C2CC(=O)N(c3ccc(N4C(=O)CC(N5CCCC(C(=O)OCC)C5)C4=O)cc3)C2=O)C1 (stereo not drawn)	-20.8	13.9	-5.9	0.1	9.0	38.8*
CN(C(=O)c1ccccc1-c1ncc[nH]1)C1CCCN(Cc2ccccc2F)C1 (stereo not drawn)	6.8	-13.7	5.4	0.4	-9.3	-4.9
COc1ccccc1CNS(=O)(=O)c1ccc2c(c1)CC(C)N2C(=O)C1CCC1 (stereo not drawn)	-14.8	-9.7	31.2*	13.6	31.7	4.6
Fc1ccccc1N1CCN(Cc2cc(-c3ccccc3)on2)CC1	-1.6	16.5	-13.5	0.3	6.9	-6.4
CC(Sc1ncn[nH]1)C(=O)c1c(N)n(C)c(=O)n(C)c1=O (stereo not drawn)	9.6	-2.1	4.6	-0.3	6.3	8.4
CCOc1ccc(NC(=O)c2ccc(NC(=O)c3ccccc3Br)cc2)cc1	-5.7	-15.8	30.3*	7.0	19.2	-2.6
COc1ccccc1N1CCN(CCCCOc2ccc(C)cc2C)CC1	3.3	9.5	-10.2	0.2	-16.5	-8.3
CC(=O)c1cccc(S(=O)(=O)N2CCC(C(=O)OC3CCOC3=O)CC2)c1 (stereo not drawn)	-11.2	-11.4	13.9	0.4	26.9*	-1.9
CCn1cc(S(=O)(=O)CC(=O)Nc2ccc(C)cc2)c2ccccc21	-6.1	-7.7	26.7*	0.1	15.1	-2.4
CCN(CC)c1ccc(/C=N/N2C(C)CCCC2C)c(O)c1 (stereo not drawn)	-10.6	25.1	-14.7	3.7	8.6	-8.8
O=C(Nc1cc(Cl)cc(Cl)c1)c1cccnc1	3.0	7.9	4.0	18.0*	-6.3	2.7
COCCNC(=O)c1cccc(OC2CCN(Cc3ccc(C(C)C)cc3)CC2)c1	-11.4	-3.6	-0.4	1.6	10.6	-7.6
Cc1cccc(CNC(=O)C(C)n2nc(C)c3c(C)n(-c4ccccc4)nc3c2=O)c1 (stereo not drawn)	9.3	21.9	-21.4	0.6	-13.8	-5.1
O=c1c2ccccc2nnn1CSc1nnc(COc2ccc(Cl)cc2)n1Cc1ccco1	0.7	16.3	-3.9	0.6	-1.2	-3.6
CCOC(=O)C1=C(COC(=O)COc2ccc(C(C)=O)cc2)NC(=O)NC1C (stereo not drawn)	-1.8	-14.7	1.7	5.4	-2.1	0.6
SMILES	CHRM1 PAM	M1 PAM parental	CHO-K1 Ca antag	CHO-K1 Ca ag	M1 antag	M1 ag
COc1ccc(C(C)NC(=S)NCc2ccc(F)cc2)cc1OC (stereo not drawn)	12.2	-1.0	9.1	3.1	-6.4	-2.1
Cc1ccc(NS(=O)(=O)c2ccc3c(c2)CCC(=O)N3)cc1	-9.6	5.8	-14.5	1.3	13.1	0.6
COc1ccc(-c2coc3c(C(=O)NCc4ccc(OC)c(OC)c4)cccc23)c(C)c1	-18.8	1.4	22.8	12.7	44.1*	3.2
CC(Oc1ccccc1F)C(=O)NNC(=O)C1CC(=O)N(c2ccc3c(c2)OCCO3)C1 (stereo not drawn)	-3.5	-19.0	11.1	-0.3	7.6	-3.5
O=C(N/N=C/c1ccccc1)c1ccc(N2CCOCC2)c([N+](=O)[O-])c1	1.1	15.4	-3.7	1.0	3.2	-5.4
COCCNC(=O)c1ccc(N2CC3CC(C2)c2cccc(=O)n2C3)c(NC(=O)c2cc(OC)cc(OC)c2)c1 (stereo not drawn)	16.2	21.6	-21.2	-0.5	-16.6	0.2
COc1ccc(CNCCc2ccc(Cl)cc2)cc1OCc1ccccc1	-2.7	3.0	8.4	14.0	14.1	0.4
O=C(N/C(=C/c1ccco1)C(=O)N1CCCCCC1)c1ccccc1	12.1	7.7	-12.4	0.9	-10.5	-2.0
NC(=O)CN1CCOCCOCCN(CC(N)=O)CCOCCOCC1	4.9	-1.6	48.6*	1.5	-21.5	0.2
CN1CCN(c2ccc(S(=O)(=O)N3CCCCC3)cn2)CC1	2.3	-5.8	5.5	-0.1	-4.7	-5.9
CSc1cccc(CN2CCC(Oc3cccc(C(=O)N4CCCC4)c3)CC2)c1	-4.7	17.0	-9.4	1.7	-3.1	-6.9
Cc1ccc(F)cc1CNC(=O)C1CCC(=O)N(CC2CCCCC2)C1 (stereo not drawn)	10.0	7.2	-9.9	1.3	-17.8	-0.7
Clc1ccc(OCc2nnc(SCCN3CCCCC3)n2Cc2ccco2)cc1	-21.3	-8.7	17.7	0.1	98.6*	-5.4
Cc1ccc(N2CC(C(=O)N3CCCCC3)CC2=O)cc1C (stereo not drawn)	8.2	-2.3	-15.9	0.2	-17.1	-5.1
Cc1ccc(CNS(=O)(=O)c2ccc(C)s2)cc1	3.7	5.5	-14.1	1.2	1.8	-3.3
CCOC(=O)C1=C(Cc2ccc(OC)cc2)C(=O)c2ccccc2C1=O	-9.3	-2.1	25.4*	15.2*	36.2*	8.5
